Source: PMC7826789 (International Journal of Molecular Sciences, 2021)

Columns and labels:
[1] = tested on: PIK3CB; details: Compound Concentration (nM):1000
[2] = tested on: PIK3CD; details: Compound Concentration (nM):1000
[3] = tested on: PIK3CG; details: Compound Concentration (nM):1000
[4] = tested on: T1, PIK4CB; details: Compound Concentration (nM):1000
T1 construct: gene PI4KB

[5] = tested on: PIKFYVE; details: Compound Concentration (nM):1000
[6] = tested on: PIM1; details: Compound Concentration (nM):1000
[7] = tested on: PIM2; details: Compound Concentration (nM):1000
[8] = tested on: PIM3; details: Compound Concentration (nM):1000
[9] = tested on: PIP5K1A; details: Compound Concentration (nM):1000
[10] = tested on: PIP5K1C; details: Compound Concentration (nM):1000
[11] = tested on: T2, PIP5K2B; details: Compound Concentration (nM):1000
T2 construct: gene PIP4K2B

[12] = tested on: T3, PIP5K2C; details: Compound Concentration (nM):1000
T3 construct: gene PIP4K2C

[13] = tested on: T4, PKAC-alpha; details: Compound Concentration (nM):1000
T4 construct: gene PRKACA

[14] = tested on: T5, PKAC-beta; details: Compound Concentration (nM):1000
T5 construct: gene PRKACB

[15] = tested on: PKMYT1; details: Compound Concentration (nM):1000
[16] = tested on: PKN1; details: Compound Concentration (nM):1000
[17] = tested on: PKN2; details: Compound Concentration (nM):1000
[18] = tested on: PKNB(M.tuberculosis); details: 1 µM
[19] = tested on: PLK1; details: Compound Concentration (nM):1000
[20] = tested on: PLK2; details: Compound Concentration (nM):1000
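Note: KINOMEscan scanMAX binding as percent activity remaining versus control; lower means stronger binding.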

| SMILES | Percent Control [1] [%] | Percent Control [2] [%] | Percent Control [3] [%] | Percent Control [4] [%] | Percent Control [5] [%] | Percent Control [6] [%] | Percent Control [7] [%] | Percent Control [8] [%] | Percent Control [9] [%] | Percent Control [10] [%] | Percent Control [11] [%] | Percent Control [12] [%] | Percent Control [13] [%] | Percent Control [14] [%] | Percent Control [15] [%] | Percent Control [16] [%] | Percent Control [17] [%] | Percent Control [18] [%] | Percent Control [19] [%] | Percent Control [20] [%] |
| --- | --- | --- | --- | --- | --- | --- | --- | --- | --- | --- | --- | --- | --- | --- | --- | --- | --- | --- | --- | --- |
| COc1cc(C=NNc2ncnc3c2cnn3-c2ccccc2)ccc1O [GW513184X] | 100 | 76 | 22 | 34 | 4.9 | 100 | 100 | 100 | 29 | 51 | 59 | 1.4 | 100 | 100 | 100 | 81 | 100 | 86 | 100 | 37 |
| CN(C)CCNC(=O)Nc1ccc(N(C)c2ccnc(Nc3ccc(CS(C)(=O)=O)cc3)n2)cc1.Cl [GW830900A] | 84 | 76 | 91 | 11 | 100 | 100 | 100 | 97 | 23 | 86 | 33 | 3.7 | 100 | 100 | 100 | 83 | 64 | 94 | 86 | 100 |
| C[C@@H](Oc1cc(-n2cnc3ccc(OC4CCN(C)CC4)cc32)sc1C(N)=O)c1ccccc1Cl [GSK579289A] | 20 | 27 | 11 | 100 | 15 | 19 | 100 | 29 | 21 | 72 | 52 | 75 | 100 | 100 | 81 | 72 | 57 | 35 |  | 13 |
| COc1ccc(COc2ccc(Cc3cnc(N)nc3N)cc2OC)cc1 [GW632580X] | 93 | 100 | 77 | 100 | 100 | 100 | 91 | 100 | 94 | 100 | 100 | 100 | 91 | 100 | 100 | 82 | 100 | 69 | 100 | 100 |
| Nc1ncnc2occ(-c3ccc(NC(=O)Nc4cc(C(F)(F)F)ccc4F)cc3)c12 [GW770249X] | 100 | 100 | 100 | 100 | 95 | 100 | 100 | 100 | 100 | 90 | 100 | 77 | 100 | 100 | 100 | 100 | 90 | 100 | 100 | 1.9 |
| COc1ccc2cc(-c3c(-c4ccncc4)nc(-c4ccc(S(C)(=O)=O)cc4C)n3C)ccc2c1 [SB-633825] | 94 | 100 | 79 | 69 | 100 | 78 | 97 | 80 | 95 | 100 | 83 | 73 | 96 | 65 | 89 | 86 | 100 | 83 | 63 | 89 |
| CN1CCN(C(=O)c2ccc(NC(=O)Nc3ccc(N(C)c4ccnc(Nc5ccc(CS(C)(=O)=O)cc5)n4)cc3)cc2)CC1.Cl [GW830263A] | 100 | 100 | 93 | 97 | 100 | 100 | 100 | 100 | 9.3 | 97 | 17 | 0.9 | 100 | 100 | 96 | 70 | 100 | 87 | 100 | 100 |
| COc1cc(N2CCN(C(C)C)CC2)ccc1Nc1nc(Nc2ccc(F)cc2C(=O)NC[C@@H](O)CO)c2cc[nH]c2n1 [GSK1392956A] | 96 | 80 | 100 | 100 | 95 | 100 | 100 | 100 | 100 | 100 | 100 | 94 | 100 | 100 | 100 | 100 | 100 | 99 | 6.3 | 100 |
| CN(C)c1cc2c(Nc3ccc4c(cnn4Cc4ccccc4)c3)ncnc2cn1 [GW282974X] | 89 | 70 | 96 | 100 | 100 | 91 | 93 | 90 | 100 | 100 | 100 | 100 | 100 | 95 | 73 | 90 | 88 | 68 | 71 | 100 |
| C/C(Nc1ccc(S(N)(=O)=O)cc1)=C1/C(=O)Nc2ccccc21 [GW335962X] | 100 | 95 | 100 | 100 | 100 | 91 | 95 | 89 | 96 | 84 | 100 | 93 | 100 | 87 | 91 | 83 | 74 | 83 | 90 | 87 |
| NS(=O)(=O)c1ccc(N/N=C2\C(=O)Nc3ccc(-c4cnco4)cc32)cc1 [GW276655] | 98 | 88 | 83 | 75 | 100 | 45 | 96 | 56 | 26 | 55 | 69 | 100 | 88 | 94 | 95 | 100 | 87 | 78 | 77 | 83 |
| NS(=O)(=O)c1ccc(N/N=C2\C(=O)Nc3ccc(Cl)cc32)cc1 [GW280670X] | 100 | 94 | 100 | 100 | 94 | 100 | 100 | 100 | 100 | 80 | 98 | 81 | 100 | 100 | 100 | 100 | 97 | 100 | 100 | 100 |
| CCn1c(-c2nonc2N)nc2c(C#CC(C)(C)O)nc(OCCNC)cc21.Cl [GSK949675] | 91 | 82 | 73 | 100 | 20 | 100 | 56 | 100 | 79 | 0 | 100 | 78 | 21 | 16 | 100 | 9.3 | 100 | 0.7 | 100 | 100 |
| Cl.O=S1CCN(Cc2ccc(-c3ccc4ncnc(Nc5ccc(OCc6ccccc6)c(F)c5)c4c3)o2)CC1 [GW576924A] | 96 | 100 | 100 | 100 | 86 | 100 | 100 | 100 | 100 | 67 | 100 | 63 | 100 | 100 | 100 | 100 | 100 | 100 | 100 | 100 |
| CCS(=O)(=O)c1ccc(OC)c(Nc2ncc(-c3cccc(OC)c3)o2)c1 [GW580509X] | 100 | 93 | 100 | 40 | 91 | 100 | 100 | 100 | 100 | 17 | 91 | 11 | 100 | 100 | 100 | 100 | 100 | 100 | 92 | 86 |
| COc1ccccc1-c1cc(/C=C2\C(=O)Nc3ncc(Br)cc32)cc(Br)c1O [GW442130X] | 80 | 64 | 65 | 68 | 30 | 100 | 96 | 100 | 86 | 100 | 100 | 100 | 95 | 100 | 100 | 100 | 36 | 74 | 95 | 100 |
| NS(=O)(=O)c1ccc(Nc2ncc(-c3ccccc3)o2)cc1 [GW572399X] | 100 | 100 | 100 | 71 | 100 | 100 | 100 | 100 | 100 | 74 | 100 | 29 | 100 | 100 | 100 | 100 | 100 | 76 | 100 | 86 |
| Cl.O=C(Nc1ccc(Oc2ccc3[nH]c(NC(=O)c4ccco4)nc3c2)cc1)Nc1cc(C(F)(F)F)ccc1F [GW683134A] | 100 | 90 | 100 | 100 | 100 | 100 | 100 | 100 | 100 | 98 | 100 | 76 | 100 | 100 | 100 | 100 | 79 | 99 | 100 | 88 |
| CC(C)COC(=O)c1ccc2c(c1)/C(=C/Nc1ccc(S(N)(=O)=O)cc1)C(=O)N2 [GW416981X] | 100 | 95 | 100 | 100 | 100 | 81 | 100 | 40 | 33 | 89 | 100 | 65 | 100 | 100 | 100 | 100 | 71 | 86 | 100 | 59 |
| CCS(=O)(=O)c1ccc(OC)c(Nc2ncc(-c3cccc(F)c3)o2)c1 [GW621970X] | 100 | 100 | 100 | 100 | 100 | 100 | 100 | 100 | 99 | 28 | 99 | 3.8 | 100 | 100 | 100 | 100 | 68 | 100 | 96 | 93 |
